Measured values as given in PubChem BioAssay AID2101 (National Center for Advancing Translational Sciences (NCATS), 2009).
“And” between values parts separate entries of the source, which are not always exact repeats. Identical values can stand only once. Out of some 330,000 compounds screened, about 300 (0.091%) were called active. Roughly 4% stayed inconclusive and do not appear here. Calls come from the whole dose curve; as a rule, active = well fitted inhibition curve with a large enough effect; inconclusive = small, poorly fitted or top-dose-only effect, or effect the other way, or another doubt; inactive = no such curve, though single readings can be large or run the other way. The entries come from a sample that favours actives as a whole. Some compounds were tested as several samples or in several runs, with calls that do not always agree.

What follows are molecules tested against Lysosomal acid glucosylceramidase (Homo sapiens) (UniProt P04062) (assay: qHTS Assay for Inhibitors and Activators of N370S glucocerebrosidase as a Potential Chaperone Treatment of Gaucher Disease). Conditions: N370S GC spleen homogenate, 4MU-glucoside fluorescence; series mostly up to 59.4 µM; activity change, negative = inhibition: at the top concentration.
Source text: NIH Chemical Genomics Center [NCGC]
NIH Molecular Libraries Probe Production Centers Network [MLPCN]
Assay Submitter (PI): Wei Zheng
Glucocerebrosidase (GC) catalyzes the hydrolysis of beta-glucocerebroside to glucose and ceramide in lysosomes. Mutations in the glucocerebrosidase gene result in Gaucher disease, an autosomal recessive lysosomal storage disorder. Many of the mutations encountered in patients with Gaucher disease are missense alterations that may cause misfolding, decreased stability and/or mistrafficking of this lysosomal protein. […] These inhibitors include iminosugar analogs and three non-iminosugar inhibitors identified from a previous HTS of 62,000 compounds with the wild type recombinant enzyme. However, the enhancement of enzyme activity by the chaperone action of an enzyme inhibitor must be balanced against the direct inhibition of the enzyme. An enzyme activator could also function as a chaperone by binding to the enzyme and helping to correct its misfolding and mistrafficking. While activators for GC have not yet been identified, they may have better therapeutic potential than inhibitors. Therefore the discovery and development of chemical activators may provide a new strategy for the chaperone therapy.
We have optimized a new assay using N370S mutant GC derived from the spleen of a Gaucher patient. […] In addition, the MLPCN compound library has expanded, which increases the chance of finding new and better probes.
NCGC Assay Protocol Summary:
This is a fluorogenic enzyme assay with 4-methylumbelliferyl-beta-D-glucopyranoside as the substrate and N370S glucocerebrosidase from human spleen homogenate as the enzyme preparation. Upon the hydrolysis of this fluorogenic substrate, the resulting product, […] which can be detected by a standard fluorescence plate reader. Data were normalized to the controls for basal activity (without enzyme) and 100% activity (with enzyme). The AC50 values were determined from concentration-response data modeled with the standard Hill equation.
Assay buffer: 50 mM citric acid (titrated with potassium phosphate to pH 5.0), 100 mM potassium chloride, 10 mM sodium chloride, 1 mM magnesium chloride, 0.01% Tween-20.
1536-well assay protocol:
(1) Add 2 ul/well of spleen homogenate (27 ug final)
(2) Add 23 nL compounds in DMSO solution. The final titration was 0.5 nM to 58 uM.
(3) Add 2 ul of substrate (1 mM final)
(4) Incubate at 37C for 40 min.
(5) Add 2 ul stop solution (1M NaOH and 1M Glycine mixture, pH 10)
(6) Detect the assay plate in a ViewLux plate reader (PerkinElmer) with Ex=365 nm and Em=440nm.
Keywords: Glucocerebrosidase, beta-glucosidase, Gaucher Disease, pharmacological chaperone, chaperone therapy, high throughput screening, glucocerebrosidase inhibitor, MLSMR, MLSCN, NIH Roadmap, qHTS and NCGC
Potency is the fitted concentration of half-maximal effect.
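Throughout, for activity change, negative = inhibition: 0% = full enzyme activity and -100% = no enzyme basal.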

SMILES	Potency	activity change, negative = inhibition
CC(CCC(=O)O)C1CCC2C3C(O)C[C@@H]4CC(O)CC[C@@]4(C)C3CC[C@@]12C (stereo not given in full)		-11% (inactive)
CNCC[C@H](Oc1ccc(C(F)(F)F)cc1)c1ccccc1	inactive and 8.91 µM (active)	
CC(Cl)Cl		-0.151% (inactive)
CC(C)CC(C)Nc1ccc(Nc2ccccc2)cc1 (stereo not given)		-14.2% (inactive)
CC(=O)[O][Sn]([c]1ccccc1)([c]1ccccc1)[c]1ccccc1		-2.97% (inactive)
